In PubChem BioAssay (NCATS):
Inconclusive results are not listed. Values without a mark were called inactive. The source made the active and inactive calls. The call rests on the fitted dose curve.

Assay: S16 Schwann cell PMP22 intronic element beta-lactamase assay (AID 624044); further: nearly all actives have a fitted effect of over 15% in size
Conditions: S16 rat Schwann cells, PMP22 element beta-lactamase FRET, 24 h; ratio activity, negative = inhibition: at 38.3 µM (top of the series)
Source text: Description: Charcot-Marie-Tooth-Association [CMTA] National Center for Advancing Translational Sciences [NCATS] Charcot-Marie-Tooth (CMT) disease was first characterized by Jean-Martin Charcot and Pierre Marie in France and, independently, by Howard Henry Tooth in England in 1886. CMT is one of the most common inherited neurological diseases, affecting approximately 1 in 2,500 Americans. […] The most prevalent type of CMT is known as CMT1A and caused by a duplication of the PMP22 gene which leads to over-expression of this protein. PMP22 is a glycosylated intrinsic membrane protein accounting for 2-5% of the myelin protein content, and its over-expression results in demyelination and subsequently axonal loss. A pair of cellular transcription-based assays was developed in the S16 rat Schwann cell lines (Hai, M., et al., 2002) stably transfected with orthogonal reporters - firefly luciferase (Fluc) and beta-lactamase (beta-Lac) - whose expression is driven by an intronic regulatory element of the PMP22 gene (Jones, E.A., et al., 2011) to recapitulate endogenous expression of PMP22. The current assay employs Blac as a reporter of PMP22 expression. A comprehensive library of approved drugs, the NCGC Pharmaceutical Collection (Huang, R., et al., 2011), was screened in the cross-validating platform of the orthogonal reporter assays to identify drug modulators inhibitory towards PMP22 expression. A set of counter-screens was devised to address non-specific activity of the library. An ATP-dependent CellTiter-Glo assay (developed by Promega Corp) was utilized to control cell viability. In addition, biochemical Fluc enzyme assay was performed to assess direct inhibition of the Fluc enzymatic activity. References Hai, M., Muja, N., DeVries, G.H., Quarles, R.H. and Patel, P.I. Comparative analysis of Schwann cell lines as model systems for myelin gene transcription studies. J Neurosci Res, 2002. 69(4): pp 497-508 Huang, R., Southall, N., Wang, Y., Yasgar A., Shinn P., Jadhav, A. , Nguyen, D.-T. and Austin, C.P., The NCGC pharmaceutical collection: a comprehensive resource of clinically approved drugs enabling repurposing and chemical genomics. Sci Transl Med, 2011. 3(80): p. 80ps16.
S16 Schwann cell PMP22 intronic element beta-lactamase assay The beta-Lac-expressing S16 cells were seeded in black clear-bottom 1536 well plates at between 500-750 cells/6uL in DMEM medium containing 10% FBS, w/o phenol red. After overnight incubation at 37 degree Celsius/5% C02, 23 nL of compounds or DMSO were delivered to each well using a pin tool, followed by 24h-incubation at 37 degree Celsius/5% C02. Then one microl of LiveBLAzer FRET B/G detection mix (Invitrogen) was added to each well. An EnVision plate reader (PerkinElmer) was used to detect the dual beta-Lac output composed of fluorescence at 460nm for beta-Lac expression and FRET at 535nm for cell viability. The % signal at 535 nm was scaled to a full range of DMSO and zero and then normalized using the maximum response observed in the screen as 100% activity. The % signal at 460nm was normalized to the average readings of potassium clavulanate (a positive control) - treated cells relative to DMSO-treated cells (0% Activity). The concentration-effect curves were then classified based on curve quality (r2), response magnitude and degree of measured activity.
Potency means the concentration at half of the fitted maximal effect.

| Structure (SMILES) | ratio activity, negative = inhibition | Potency |
| --- | --- | --- |
| C=CC[N+]1(C)CCC23c4c5ccc(O)c4O[C@H]2C(=O)CC[C@@]3(O)C1C5 (stereo not given in full) | -3.93% | – |
| O=C1CC2OCC=C3CN4CCC56c7ccccc7N1C5[C@H]2[C@H]3C[C@H]46 (stereo not given in full) (tested in a mixture with another compound) | -2.02% | – |
| C[C@]12C=CC(=O)C=C1CC[C@@H]1C2CC[C@]2(C)OC(=O)CCC12 (stereo not given in full) | 3.6% | – |
| COC(=O)C1C(OC(=O)c2ccccc2)CC2CCC1N2C (stereo not given) | 2% | – |
| CN(C)[C@@H](Cc1ccccc1)c1ccccc1 | -27.7% | – |
| [S]=[Sb][S][Sb]=[S] | 0.587% | – |
| CNC1=CN(O)C(c2ccccc2)=c2cc(Cl)ccc2=N1 | 1.18% | – |
| CN1C2CCC1C(C(=O)O)C(OC(=O)c1ccccc1)C2 (stereo not given) | 0.153% | – |
| C[C@]12CC[C@H]3[C@@H](CC[C@@]45O[C@@H]4C(=O)C(C#N)C[C@]35C)[C@@H]1CC[C@@H]2O (stereo not given in full) | 0.634% | – |
| C#CC1(O)C=CC2C3CCC4=CC(=O)CCC4C3CCC21CC (stereo not given) | -13.9% | – |
| Cc1ccc2c(c1)[C@@H]1CN(C)CC[C@H]1N2 | 4.44% | – |
| CCCCCCC(=O)O[C@H]1CC[C@H]2[C@@H]3CCC4CC(=O)C=C(C)[C@]4(C)[C@H]3CC[C@]12C (stereo not given in full) | -35% | – |
| CCOC(=O)/C=C(C)/C=C/CC(C)CCCC(C)C (stereo not given) | 0.968% | – |
| CC1(C)[C@@H](C=C(Cl)Cl)[C@@H]1C(=O)OCc1c(F)c(F)cc(F)c1F | 3.49% | – |
| COC(C(=O)C(O)C(C)O)C1Cc2cc3cc(OC4CC(OC5CC(O)C(OC)C(C)O5)C(OC(C)=O)C(C)O4)c(C)c(O)c3c(O)c2C(=O)C1OC1CC(OC2CC(OC3CC(C)(O)C(OC(C)=O)C(C)O3)C(O)C(C)O2)C(O)C(C)O1 (stereo not given) | – | 79.4 nM (active) |
| CCC(=O)OC1(c2ccccc2)CCN(C)CC1C (stereo not given) | -0.956% | – |
| CC12CCC3C4CCC(=O)C(O)=C4CCC3C1CCC2OC(=O)CCC1CCCC1 (stereo not given) | -0.127% | – |
| NC(Cc1ccc(Oc2cc(I)c(O)c(I)c2)c(I)c1)C(=O)O (stereo not given) | 1.74% | – |
| C#C[C@]1(O)CC[C@H]2[C@@H]3CCC4=CC(=O)CCC4(C)[C@H]3CCC21C (stereo not given in full) | -5.63% | – |
| OC[C@@H](O)[C@H]1O[C@@H]2OC(C(Cl)(Cl)Cl)O[C@H]2[C@H]1O (stereo not given in full) | -8.3% | – |

| Structure (SMILES) | ratio activity, negative = inhibition | Potency |
| --- | --- | --- |
| CC(Cc1ccccc1)N(C)C (stereo not given) | 3.87% | – |
| C[C@@H](N)[C@@H](O)c1ccc(O)c(O)c1 | -9.21% | – |
| C[C@H](CCCC(C)(C)O)[C@H]1CC[C@H]2[C@@H]3CC=C4C[C@@H](O)CC[C@]4(C)[C@H]3CC[C@]12C | 1.58% | – |
| COc1ccc2c3c1O[C@H]1[C@@H](O)C=C[C@H]4C(C2)NCCC341 (stereo not given in full) | 13.6% | – |
| CCC/C=C/C=C/C(=O)OC1/C(=C/C(=O)OC)CC2CC(C(C)O)OC(=O)CC(O)CC3CC(OC(C)=O)C(C)(C)C(O)(CC4C/C(=C/C(=O)OC)CC(/C=C\C(C)(C)C1(O)O2)O4)O3 (stereo not given) | -43.6% (active) | – |
| CCCN1CCCC2Cc3nc(N)ncc3CC21 (stereo not given) | 0.38% | – |
| CC[C@]1([C@H]2O[C@@H]([C@@H]3O[C@](O)(CO)[C@@H](C)C[C@H]3C)C[C@H]2C)CC[C@@H]([C@]2(C)CC[C@@]3(C[C@@H](O)[C@@H](C)[C@@H]([C@H](C)[C@H](OC)[C@H](C)C(=O)O)O3)O2)O1 | – | 562 nM (active) |
| COc1cc(-c2ccc(-[n+]3nc(-c4ccccc4)nn3-c3ccc([N+](=O)[O-])cc3)c(OC)c2)ccc1-[n+]1nc(-c2ccccc2)nn1-c1ccc([N+](=O)[O-])cc1 | – | 25100 nM (active) |
| CN(C)[C@H]1C(=O)C(C(N)=O)=C(O)[C@]2(O)C(=O)C3=C(O)c4c(O)cccc4[C@@](C)(O)[C@H]3C[C@@H]12 | 1.37% [at 17.1 µM] | – |
| O=[N+]([O-])OC1CO[C@H]2C(O[N+](=O)[O-])COC12 (stereo not given in full) | 1.77% | – |
| C[C@H](N)Cc1ccccc1 | 7.29% | – |
| CC1CC[C@@]2(NC1)OC1CC3C4CC[C@@H]5CC(O)CC[C@@]5(C)C4CC[C@]3(C)C1C2C (stereo not given in full) | -24.9% | – |
| OCC(O)[C@H]1O[C@@H]2O[C@H](C(Cl)(Cl)Cl)O[C@@H]2[C@H]1O (stereo not given in full) | -4.56% | – |
| CC(=O)Oc1ccc2c3c1OC1[C@@H](OC(C)=O)C=C[C@H]4[C@H](C2)N(C)CC[C@]314 (stereo not given in full) | -3.23% | – |
| C[C@@H]1CC[C@H]2[C@@H](C)C(=O)O[C@@H]3OC4(C)CC[C@@H]1C32OO4 (stereo not given in full) | -8.2% | – |
| Nc1nc(O)c(-c2ccccc2)o1 | 3.42% | – |
| CC(=O)O[C@H]1C[C@H](O[C@H]2[C@@H](O)CC(O[C@H]3[C@@H](O)C[C@H](O[C@H]4CC[C@@]5(C)[C@H](CC[C@@H]6[C@@H]5CC[C@]5(C)[C@@H](C7=CC(=O)OC7)CC[C@]65O)C4)O[C@@H]3C)O[C@@H]2C)O[C@H](C)[C@H]1O[C@@H]1O[C@H](CO)[C@@H](O)[C@H](O)[C@H]1O (stereo not given in full) | 1.46% | – |
| CC(C)=O | -4.03% | – |
| CC1OC(O[C@H]2C[C@@H](O)[C@]3(CO)[C@@H]4C(CC[C@]3(O)C2)[C@@]2(O)CC[C@H](C3=CC(=O)OC3)[C@@]2(C)C[C@H]4O)C(O)C(O)C1O (stereo not given in full) | 3.45% | – |
| C#CCN1CC(=O)N(COC(=O)[C@@H]2[C@@H](C=C(C)C)C2(C)C)C1=O | 1.3% | – |
